Results taken from the supplement of paper PMC11732987, “Enantioselective OTUD7B fragment discovery through chemoproteomics screening and high-throughput optimisation” (Communications Chemistry, 2025).

How the values were obtained:
Experiment in all cases: log2 ratio of Biotin-Ahx-Ub-VS probe labelling (fragment/DMSO); higher = less target engagement (more negative = stronger competition), active = hit call of the paper (q ≤ 0.05, log2 ratio ≤ -1)
Settings in all cases: compound concentration: 200 uM; treatment time: 3 h
[1] = target: T1, USP19 (UniProt O94966)
T1 sequence (whole entry): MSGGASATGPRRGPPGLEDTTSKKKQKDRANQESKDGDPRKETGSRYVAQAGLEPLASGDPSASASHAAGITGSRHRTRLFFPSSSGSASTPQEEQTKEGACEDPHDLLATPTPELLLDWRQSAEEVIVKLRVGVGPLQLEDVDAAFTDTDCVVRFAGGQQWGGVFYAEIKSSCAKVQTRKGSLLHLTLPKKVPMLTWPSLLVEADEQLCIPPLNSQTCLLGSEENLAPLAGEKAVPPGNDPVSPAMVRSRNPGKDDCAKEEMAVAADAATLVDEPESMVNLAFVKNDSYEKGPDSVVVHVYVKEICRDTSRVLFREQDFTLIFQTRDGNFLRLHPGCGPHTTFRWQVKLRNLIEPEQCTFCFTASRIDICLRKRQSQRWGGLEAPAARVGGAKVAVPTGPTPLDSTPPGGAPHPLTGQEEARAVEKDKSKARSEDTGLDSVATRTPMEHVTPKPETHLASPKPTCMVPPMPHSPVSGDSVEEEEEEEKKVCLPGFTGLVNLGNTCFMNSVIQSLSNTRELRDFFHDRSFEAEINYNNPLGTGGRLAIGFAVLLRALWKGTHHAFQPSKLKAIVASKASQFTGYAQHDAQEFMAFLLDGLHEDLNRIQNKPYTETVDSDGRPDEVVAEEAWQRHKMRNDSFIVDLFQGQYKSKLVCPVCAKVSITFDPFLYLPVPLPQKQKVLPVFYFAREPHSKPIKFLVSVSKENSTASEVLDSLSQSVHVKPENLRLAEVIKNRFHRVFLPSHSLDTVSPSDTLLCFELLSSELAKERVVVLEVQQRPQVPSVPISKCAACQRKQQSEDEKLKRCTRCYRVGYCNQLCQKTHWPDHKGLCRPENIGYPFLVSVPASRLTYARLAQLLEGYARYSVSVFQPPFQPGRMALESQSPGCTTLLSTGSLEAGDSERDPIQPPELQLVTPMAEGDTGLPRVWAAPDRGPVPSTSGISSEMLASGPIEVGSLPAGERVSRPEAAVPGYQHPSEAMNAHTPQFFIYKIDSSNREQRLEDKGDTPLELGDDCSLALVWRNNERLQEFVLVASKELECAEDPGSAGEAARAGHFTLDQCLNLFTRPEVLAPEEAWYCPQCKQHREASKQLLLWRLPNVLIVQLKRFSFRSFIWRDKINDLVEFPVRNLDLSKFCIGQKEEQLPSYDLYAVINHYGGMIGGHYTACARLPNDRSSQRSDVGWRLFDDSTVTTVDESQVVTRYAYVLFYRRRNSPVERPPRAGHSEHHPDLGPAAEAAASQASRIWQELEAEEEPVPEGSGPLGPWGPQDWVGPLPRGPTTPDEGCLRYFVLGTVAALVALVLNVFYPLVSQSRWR
In short: (§1)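 The table lists average log2 ratios of fragment over vehicle, from an unpaired t-test on global-median-normalised Spectronaut label-free quantities. Proteins with ≥2 unique peptides were used. Samples were HEK293T lysate (495 µg) treated in triplicate with fragment at 200 µM or vehicle for 3 h, then with Biotin-Ahx-Ub-VS (0.5 µM final) for 1 h, with labelled DUBs NeutrAvidin-enriched and run by diaPASEF LC-MS/MS.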

[2] = target: T2, USP22 (UniProt Q9UPT9)
T2 sequence (whole entry): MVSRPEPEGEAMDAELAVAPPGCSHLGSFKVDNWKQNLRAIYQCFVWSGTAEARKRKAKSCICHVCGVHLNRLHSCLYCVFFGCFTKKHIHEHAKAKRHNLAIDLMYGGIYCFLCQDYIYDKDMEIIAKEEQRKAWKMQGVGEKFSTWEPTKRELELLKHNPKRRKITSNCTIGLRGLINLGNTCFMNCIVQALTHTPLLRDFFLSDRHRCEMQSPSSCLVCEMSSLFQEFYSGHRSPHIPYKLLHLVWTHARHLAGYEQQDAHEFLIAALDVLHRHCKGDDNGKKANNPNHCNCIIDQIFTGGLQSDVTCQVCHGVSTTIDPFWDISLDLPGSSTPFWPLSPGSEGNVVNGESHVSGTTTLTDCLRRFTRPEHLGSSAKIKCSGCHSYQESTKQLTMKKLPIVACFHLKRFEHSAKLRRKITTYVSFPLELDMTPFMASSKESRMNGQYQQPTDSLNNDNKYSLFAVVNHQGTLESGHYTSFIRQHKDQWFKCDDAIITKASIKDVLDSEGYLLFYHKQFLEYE
In short: as §1

[3] = target: USP24 (UniProt Q9UPU5)
Chain of USP24 (Q9UPU5 whole entry): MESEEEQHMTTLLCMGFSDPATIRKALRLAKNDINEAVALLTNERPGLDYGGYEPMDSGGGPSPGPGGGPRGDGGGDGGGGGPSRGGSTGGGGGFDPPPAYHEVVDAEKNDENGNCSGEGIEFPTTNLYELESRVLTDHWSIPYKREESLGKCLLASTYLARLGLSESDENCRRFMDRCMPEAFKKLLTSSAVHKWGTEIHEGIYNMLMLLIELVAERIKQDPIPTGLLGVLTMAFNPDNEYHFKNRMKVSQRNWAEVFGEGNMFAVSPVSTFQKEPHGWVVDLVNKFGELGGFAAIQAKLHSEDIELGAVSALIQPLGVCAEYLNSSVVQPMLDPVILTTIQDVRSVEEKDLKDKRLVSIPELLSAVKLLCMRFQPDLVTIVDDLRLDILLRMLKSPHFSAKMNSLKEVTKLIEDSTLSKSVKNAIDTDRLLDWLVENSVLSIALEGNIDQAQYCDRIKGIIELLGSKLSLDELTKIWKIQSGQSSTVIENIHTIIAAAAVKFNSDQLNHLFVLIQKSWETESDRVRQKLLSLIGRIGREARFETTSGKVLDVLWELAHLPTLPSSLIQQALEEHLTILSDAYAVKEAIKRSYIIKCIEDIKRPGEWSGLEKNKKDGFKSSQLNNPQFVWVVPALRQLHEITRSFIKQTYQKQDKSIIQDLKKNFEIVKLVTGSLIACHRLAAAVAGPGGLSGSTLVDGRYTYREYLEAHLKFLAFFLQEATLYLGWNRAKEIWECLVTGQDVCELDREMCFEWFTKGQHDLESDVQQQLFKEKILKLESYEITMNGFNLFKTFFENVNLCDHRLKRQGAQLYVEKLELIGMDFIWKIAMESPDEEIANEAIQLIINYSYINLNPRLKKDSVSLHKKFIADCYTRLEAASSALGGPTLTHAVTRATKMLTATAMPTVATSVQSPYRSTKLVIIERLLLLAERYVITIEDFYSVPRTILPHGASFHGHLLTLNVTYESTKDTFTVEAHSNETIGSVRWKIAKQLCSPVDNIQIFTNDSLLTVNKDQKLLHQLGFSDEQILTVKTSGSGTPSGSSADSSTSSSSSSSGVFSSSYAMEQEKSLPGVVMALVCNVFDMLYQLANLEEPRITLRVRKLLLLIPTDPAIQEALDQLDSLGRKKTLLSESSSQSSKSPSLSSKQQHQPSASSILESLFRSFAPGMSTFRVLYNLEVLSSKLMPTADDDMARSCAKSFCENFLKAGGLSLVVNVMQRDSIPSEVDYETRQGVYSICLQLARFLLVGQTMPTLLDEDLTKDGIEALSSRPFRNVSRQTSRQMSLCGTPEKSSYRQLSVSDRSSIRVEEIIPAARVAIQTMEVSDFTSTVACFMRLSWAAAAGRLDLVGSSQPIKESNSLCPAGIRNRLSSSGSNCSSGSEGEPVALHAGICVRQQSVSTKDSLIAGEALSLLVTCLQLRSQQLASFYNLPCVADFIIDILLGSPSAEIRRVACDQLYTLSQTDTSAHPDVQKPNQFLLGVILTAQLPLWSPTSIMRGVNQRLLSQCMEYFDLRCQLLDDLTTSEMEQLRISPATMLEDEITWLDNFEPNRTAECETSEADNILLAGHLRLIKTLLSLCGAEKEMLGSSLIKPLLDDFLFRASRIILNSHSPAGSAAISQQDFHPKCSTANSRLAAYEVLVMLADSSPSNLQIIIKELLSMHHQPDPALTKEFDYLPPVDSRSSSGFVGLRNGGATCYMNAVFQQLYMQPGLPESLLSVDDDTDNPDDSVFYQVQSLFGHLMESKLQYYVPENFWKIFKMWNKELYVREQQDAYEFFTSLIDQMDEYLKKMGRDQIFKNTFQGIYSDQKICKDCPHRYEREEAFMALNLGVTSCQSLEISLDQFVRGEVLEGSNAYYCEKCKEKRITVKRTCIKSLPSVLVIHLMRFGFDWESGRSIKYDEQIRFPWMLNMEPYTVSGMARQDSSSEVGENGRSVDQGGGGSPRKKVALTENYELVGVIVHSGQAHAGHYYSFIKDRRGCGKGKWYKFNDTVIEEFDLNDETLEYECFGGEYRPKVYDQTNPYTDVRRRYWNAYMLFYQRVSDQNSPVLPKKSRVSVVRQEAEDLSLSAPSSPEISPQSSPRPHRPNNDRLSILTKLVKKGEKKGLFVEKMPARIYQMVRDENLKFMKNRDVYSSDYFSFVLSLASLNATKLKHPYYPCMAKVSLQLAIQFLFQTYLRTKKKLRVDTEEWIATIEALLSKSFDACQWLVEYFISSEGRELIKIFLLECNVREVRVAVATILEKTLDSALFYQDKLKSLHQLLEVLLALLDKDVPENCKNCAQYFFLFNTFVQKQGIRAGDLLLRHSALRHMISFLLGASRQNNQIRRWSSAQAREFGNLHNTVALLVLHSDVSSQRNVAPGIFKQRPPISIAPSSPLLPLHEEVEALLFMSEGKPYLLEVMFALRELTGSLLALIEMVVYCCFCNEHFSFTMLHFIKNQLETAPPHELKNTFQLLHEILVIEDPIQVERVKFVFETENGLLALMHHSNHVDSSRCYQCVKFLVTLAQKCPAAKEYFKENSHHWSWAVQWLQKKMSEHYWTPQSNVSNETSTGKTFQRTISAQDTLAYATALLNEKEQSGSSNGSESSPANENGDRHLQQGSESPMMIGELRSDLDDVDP
In short: as §1

[4] = target: T3, USP25 (UniProt Q9UHP3)
T3 sequence (whole entry): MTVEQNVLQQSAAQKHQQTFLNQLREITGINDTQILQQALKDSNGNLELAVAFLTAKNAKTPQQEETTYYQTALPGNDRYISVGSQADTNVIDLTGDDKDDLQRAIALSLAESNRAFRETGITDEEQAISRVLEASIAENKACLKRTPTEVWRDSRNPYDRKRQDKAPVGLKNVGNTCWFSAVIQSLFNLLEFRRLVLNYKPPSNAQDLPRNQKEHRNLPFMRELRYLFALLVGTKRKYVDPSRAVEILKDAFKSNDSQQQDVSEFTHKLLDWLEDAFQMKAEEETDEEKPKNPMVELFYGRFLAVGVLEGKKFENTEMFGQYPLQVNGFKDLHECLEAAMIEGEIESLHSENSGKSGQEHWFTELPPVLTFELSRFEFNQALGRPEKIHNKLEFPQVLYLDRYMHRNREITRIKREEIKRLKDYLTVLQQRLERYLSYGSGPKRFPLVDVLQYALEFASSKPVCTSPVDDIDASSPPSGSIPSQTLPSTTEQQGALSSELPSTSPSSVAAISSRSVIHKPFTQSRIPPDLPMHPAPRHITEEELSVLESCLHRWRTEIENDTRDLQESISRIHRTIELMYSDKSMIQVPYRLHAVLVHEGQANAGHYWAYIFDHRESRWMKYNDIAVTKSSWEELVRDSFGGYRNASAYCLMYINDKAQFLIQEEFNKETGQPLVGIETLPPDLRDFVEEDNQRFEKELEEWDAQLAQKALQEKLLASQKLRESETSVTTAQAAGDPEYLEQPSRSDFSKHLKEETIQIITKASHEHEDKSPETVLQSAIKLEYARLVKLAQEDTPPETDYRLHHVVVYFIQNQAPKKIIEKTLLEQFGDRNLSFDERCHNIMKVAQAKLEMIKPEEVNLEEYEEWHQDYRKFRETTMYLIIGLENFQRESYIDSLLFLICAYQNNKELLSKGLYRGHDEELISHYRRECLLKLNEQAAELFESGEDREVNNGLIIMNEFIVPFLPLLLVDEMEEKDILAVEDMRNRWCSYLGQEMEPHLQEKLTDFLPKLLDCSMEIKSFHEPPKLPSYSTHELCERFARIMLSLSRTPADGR
In short: as §1

[5] = target: T4, USP28 (UniProt Q96RU2)
T4 sequence (whole entry): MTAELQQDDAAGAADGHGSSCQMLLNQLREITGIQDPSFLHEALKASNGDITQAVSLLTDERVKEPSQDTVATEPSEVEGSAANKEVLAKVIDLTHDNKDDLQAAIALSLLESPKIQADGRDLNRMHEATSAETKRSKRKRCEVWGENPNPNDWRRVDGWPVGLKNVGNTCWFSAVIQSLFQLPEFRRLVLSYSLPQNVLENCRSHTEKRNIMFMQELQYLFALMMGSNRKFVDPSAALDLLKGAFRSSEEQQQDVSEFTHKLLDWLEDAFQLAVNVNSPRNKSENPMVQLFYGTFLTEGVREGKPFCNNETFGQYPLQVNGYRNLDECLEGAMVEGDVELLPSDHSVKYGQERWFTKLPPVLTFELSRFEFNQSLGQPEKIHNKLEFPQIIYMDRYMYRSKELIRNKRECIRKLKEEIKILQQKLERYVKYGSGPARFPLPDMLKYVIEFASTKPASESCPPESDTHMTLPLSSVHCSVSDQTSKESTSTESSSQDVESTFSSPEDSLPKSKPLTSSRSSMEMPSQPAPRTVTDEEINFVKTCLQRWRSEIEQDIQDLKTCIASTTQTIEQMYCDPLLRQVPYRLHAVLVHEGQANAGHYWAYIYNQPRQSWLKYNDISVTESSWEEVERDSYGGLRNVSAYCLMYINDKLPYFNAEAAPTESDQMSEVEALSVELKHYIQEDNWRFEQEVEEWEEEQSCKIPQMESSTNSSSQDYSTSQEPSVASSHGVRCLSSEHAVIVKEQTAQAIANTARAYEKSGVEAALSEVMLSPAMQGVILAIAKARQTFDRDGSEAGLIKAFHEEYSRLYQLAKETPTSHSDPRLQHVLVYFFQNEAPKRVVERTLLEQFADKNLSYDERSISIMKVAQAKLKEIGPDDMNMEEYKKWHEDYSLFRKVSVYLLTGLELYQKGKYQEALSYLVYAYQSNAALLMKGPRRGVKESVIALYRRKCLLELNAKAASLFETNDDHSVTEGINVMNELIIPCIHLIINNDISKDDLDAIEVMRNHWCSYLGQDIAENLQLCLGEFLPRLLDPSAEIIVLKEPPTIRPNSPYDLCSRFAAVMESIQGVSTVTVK
In short: as §1

Measured: log2 ratio of Biotin-Ahx-Ub-VS probe labelling

CCN1C(=O)C2CN(C(=O)CCl)CCN2C1=O (stereo not given)
inactive: [1] -0.175 | [2] 0.199 | [3] -0.0184 | [4] -0.141 | [5] -0.324
